Test results from PubChem BioAssay.
Results with a measured potency or affinity are listed apart. Inconclusive results are not listed. Activity calls are given as the source filed them.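 How the source made its calls, unless noted: active means signal drop whose fitted half-maximal concentration is at most twice the top valid dose, in every test run; inconclusive means mixed calls across runs, poor fit, or flat 30 to 70% inhibition; inactive means wrong direction, flat within 30%, or potency beyond limit.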

experiment: cytotoxicity in PAX8-dependent RMG-1 cells, dose response, cell-based, cherry-pick (AID 687029); settings: RMG-1 viability, CellTiterGlo ATP luminescence, 96 h; series mostly up to 35 µM;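 further: cells exposed to compound for 96 hours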

Row | Compound | outcome
1 | Cc1cc(Br)c(OCc2ccc(C(=O)N/N=C/c3ccc[nH]3)cc2)c(Br)c1 | inactive
2 | COc1ccc(OCc2cccc(C(=O)Nn3cc([N+](=O)[O-])cn3)c2)cc1 | inactive
3 | CN(C[C@H]1N[C@@H](CO)[C@@H]1c1ccc(C2=CCCC2)cc1)C(=O)c1cccc(F)c1 | inactive
4 | C=CCn1c(C)cc(C2=NNC(=NCC)SC2)c1C | inactive
5 | CCOc1ccccc1NC(=O)c1nc(S(=O)(=O)Cc2cccc(C)c2)ncc1Cl | inactive
6 | Nc1nc(=S)c2ncn([C@@H]3O[C@H](CO)[C@@H](O)[C@H]3O)c2[nH]1 | inactive
7 | CCCCCN=C(N)N/N=C/c1c[nH]c2ccc(OC)cc12 | inactive
8 | COc1ccc(NC(=O)N2CCCCN3[C@@H](CO)[C@@H](c4ccc(C#Cc5ccccc5)cc4)[C@@H]3C2)cc1 | inactive
9 | O=C(CCl)N=c1sccn1Cc1cccc2ccccc12 | inactive
10 | NC(N)=NN=C(c1ccc(F)cc1)c1ccc(C(F)(F)F)cc1 | inactive
11 | COc1ccc(-c2cc(CNc3nc(NC(C)C)nc4cc(-c5ccccc5)sc34)on2)cc1 | inactive
12 | O=C(CCCCCCC(=O)Nc1ccccc1)NO | inactive
13 | O=c1c(Br)c(Br)cnn1-c1ccccc1 | inactive
14 | Nc1nc(N)c2c(ccc3c2ccn3Cc2cccc([N+](=O)[O-])c2)n1 | inactive
15 | CCCCCCN(C(=O)CCl)c1ccccc1 | inactive
16 | CCS(=O)(=O)c1ccc(N=Nc2ccc(O)c3ncccc23)c(OC)c1 | inactive
17 | CN=c1scc(-c2ccccc2F)n1/N=C/c1ccc[nH]1 | inactive
18 | Cc1nc(-c2ccc(NC(=O)c3ccco3)cc2)cs1 | inactive
19 | C(=NNc1ccc2ccccc2n1)c1ccccn1 | inactive
20 | CC(=NNc1ccc2ccccc2n1)c1ccccn1 | inactive

Row | Compound | outcome
21 | CC1OC(CC(=O)O)CC2=C1C(=O)c1c(O)cccc1C2=O (configuration not stated) | inactive
22 | Nc1nc(Sc2ccc([N+](=O)[O-])c3nonc23)c2[nH]cnc2n1 | inactive
23 | Cc1ccc(Cn2ccsc2=NC(=O)CCl)cc1 | inactive
24 | CCOc1ccc(C(=O)O/N=C(\N)c2ccccn2)cc1 | inactive
25 | Nc1ncnc2c(C3OC(CO)C(O)C3O)c[nH]c12 (configuration not stated) | inactive
26 | Cc1nn(-c2ccccc2)c(Cl)c1CN(C(=O)CCl)c1ccc(Cl)cc1 | inactive
27 | CCC1CCCCN1S(=O)(=O)c1ccc(NC(=O)c2nc(S(C)(=O)=O)ncc2Cl)cc1 (configuration not stated) | inactive
28 | CCS(=O)(=O)c1ncc(Cl)c(C(=O)Nc2ccc(S(=O)(=O)N3CCC(C)CC3)cc2)n1 | inactive
29 | COc1ccc(OCc2cccc(C(=O)Nc3cc(C)on3)c2)cc1 | inactive
30 | CN(C)CCNC(=O)c1cccc(-c2cnc3c(NC=O)cc(-c4cccc(C(F)(F)F)c4)cn23)c1 | inactive
31 | COc1ccc(/C=c2/sc3n(c2=O)C(c2ccccc2OC)C2=C(N=3)c3ccccc3CC2)cc1O (configuration not stated) | inactive
32 | Cc1onc(C(=O)N2CCN(C(c3ccccc3)c3ccccc3)CC2)c1[N+](=O)[O-] | inactive
33 | COC(=O)C1C=CC(OC2OC(COC(C)=O)C(OC(C)=O)C(OC(C)=O)C2OC(C)=O)n2c(=O)n(-c3ccccc3)c(=O)n21 (configuration not stated) | inactive
34 | Clc1ccc(Cn2ncc3c(N4CCN(c5ccccc5)CC4)ncnc32)cc1 | inactive
35 | NC1=C(Br)C(=O)c2ncccc2C1=O | inactive
36 | CCN1CCN(Cc2ccc(NC(=O)c3ccc(C)c(NC(=O)C(=O)c4c[nH]c5ccccc45)c3)cc2C(F)(F)F)CC1 | inactive
37 | O=C(NC1=C(NC2CCS(=O)(=O)C2)C(=O)c2ccccc2C1=O)c1ccccc1 (configuration not stated) | inactive
38 | COc1ccc(N(C(=O)CCl)C(C(=O)NCCc2ccccc2)c2cccs2)cc1 (configuration not stated) | inactive
39 | Cc1nn(-c2ccccc2)c(Cl)c1CN(C(=O)CCl)c1cccc2ccccc12 | inactive

experiment: cytotoxicity in IOSE-T80 ovarian epithelial cells, dose response, selectivity assay for PAX8 inhibitor project, cell-based, cherry-pick (AID 687032;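 active means fitted half-maximal concentration for viability loss no higher than twice the top valid dose, in every repeat run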;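 further: cells exposed to compound for 96 h before reading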); settings: CellTiterGlo ATP luminescence, 96 h; series mostly up to 35 µM

Row | Compound | outcome
40 | O=c1c(Br)c(Br)cnn1-c1ccccc1 | inactive
41 | CC1OC(CC(=O)O)CC2=C1C(=O)c1c(O)cccc1C2=O (configuration not stated) | inactive
42 | Cc1nn(-c2ccccc2)c(Cl)c1CN(C(=O)CCl)c1ccc(Cl)cc1 | inactive
